Results from ChEMBL document CHEMBL2218924, “A broad activity screen in support of a chemogenomic map for kinase signalling research and drug discovery” (Biochem J, 2013).

Tests used:
[1] = biological target: Serine/threonine-protein kinase PAK 4 (Homo sapiens) (UniProt O96013); conditions: at 1 µM
[2] = biological target: Serine/threonine-protein kinase PAK 4 (Homo sapiens) (UniProt O96013); conditions: at 10 µM
[3] = biological target: Serine/threonine-protein kinase PAK 5 (Homo sapiens) (UniProt Q9P286); conditions: at 1 µM
[4] = biological target: Serine/threonine-protein kinase PAK 5 (Homo sapiens) (UniProt Q9P286); conditions: at 10 µM
[5] = biological target: Serine/threonine-protein kinase PAK 6 (Homo sapiens) (UniProt Q9NQU5); conditions: at 1 µM
[6] = biological target: Serine/threonine-protein kinase PAK 6 (Homo sapiens) (UniProt Q9NQU5); conditions: at 10 µM
[7] = biological target: PAS domain-containing serine/threonine-protein kinase (Homo sapiens) (UniProt Q96RG2); conditions: at 10 µM
[8] = biological target: Activated CDC42 kinase 1 (Homo sapiens) (UniProt Q07912); conditions: at 1 µM
[9] = biological target: Activated CDC42 kinase 1 (Homo sapiens) (UniProt Q07912); conditions: at 10 µM
[10] = biological target: ALK tyrosine kinase receptor (Homo sapiens) (UniProt Q9UM73); conditions: at 1 µM
[11] = biological target: ALK tyrosine kinase receptor (Homo sapiens) (UniProt Q9UM73); conditions: at 10 µM
[12] = biological target: T1, Activin receptor type-1B (Homo sapiens) (UniProt P36896); conditions: at 1 µM
T1 sequence (whole entry): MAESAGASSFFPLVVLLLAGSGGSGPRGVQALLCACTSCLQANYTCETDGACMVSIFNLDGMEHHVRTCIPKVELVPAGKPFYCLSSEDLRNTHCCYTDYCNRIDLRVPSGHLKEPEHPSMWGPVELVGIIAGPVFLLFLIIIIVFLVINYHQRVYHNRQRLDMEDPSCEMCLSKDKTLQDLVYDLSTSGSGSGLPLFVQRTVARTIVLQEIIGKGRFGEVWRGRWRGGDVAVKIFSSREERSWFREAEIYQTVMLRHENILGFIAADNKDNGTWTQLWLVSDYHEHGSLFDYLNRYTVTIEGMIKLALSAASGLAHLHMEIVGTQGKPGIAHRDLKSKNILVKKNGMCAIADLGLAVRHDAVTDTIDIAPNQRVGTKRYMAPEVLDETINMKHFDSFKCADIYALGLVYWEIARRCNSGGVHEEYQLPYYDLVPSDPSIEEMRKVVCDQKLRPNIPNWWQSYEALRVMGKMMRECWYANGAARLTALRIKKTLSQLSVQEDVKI

[13] = biological target: T1, Activin receptor type-1B (Homo sapiens); conditions: at 10 µM
[14] = biological target: T2, AMP-activated protein kinase (AMPK) alpha-1/beta-1/gamma-1 (Homo sapiens) (UniProt P54619+Q9Y478+Q13131); conditions: at 1 µM
[15] = biological target: T2, AMP-activated protein kinase (AMPK) alpha-1/beta-1/gamma-1 (Homo sapiens); conditions: at 10 µM
[16] = biological target: T3, NUAK family SNF1-like kinase 1 (Homo sapiens) (UniProt O60285); conditions: at 1 µM
T3 sequence (whole entry): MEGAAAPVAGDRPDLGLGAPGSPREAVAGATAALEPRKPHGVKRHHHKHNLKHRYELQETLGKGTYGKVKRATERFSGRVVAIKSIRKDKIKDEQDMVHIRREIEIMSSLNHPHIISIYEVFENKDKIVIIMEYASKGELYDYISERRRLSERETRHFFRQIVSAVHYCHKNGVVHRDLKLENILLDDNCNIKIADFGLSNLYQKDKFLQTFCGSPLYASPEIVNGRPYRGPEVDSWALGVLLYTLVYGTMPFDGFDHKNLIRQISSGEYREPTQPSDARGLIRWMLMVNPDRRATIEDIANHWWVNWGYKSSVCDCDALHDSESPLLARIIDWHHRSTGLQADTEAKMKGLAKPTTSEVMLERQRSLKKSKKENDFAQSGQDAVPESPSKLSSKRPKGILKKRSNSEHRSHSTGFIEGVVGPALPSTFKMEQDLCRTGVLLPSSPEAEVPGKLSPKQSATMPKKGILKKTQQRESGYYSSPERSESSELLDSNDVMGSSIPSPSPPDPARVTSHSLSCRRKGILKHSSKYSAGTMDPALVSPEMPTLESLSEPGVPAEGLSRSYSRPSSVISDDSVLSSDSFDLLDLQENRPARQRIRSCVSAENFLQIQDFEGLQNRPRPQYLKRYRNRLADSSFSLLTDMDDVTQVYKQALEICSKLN

[17] = biological target: T3, NUAK family SNF1-like kinase 1 (Homo sapiens); conditions: at 10 µM
[18] = biological target: T4, Mitogen-activated protein kinase kinase kinase 5 (Homo sapiens) (UniProt Q99683); conditions: at 1 µM
T4 sequence (whole entry): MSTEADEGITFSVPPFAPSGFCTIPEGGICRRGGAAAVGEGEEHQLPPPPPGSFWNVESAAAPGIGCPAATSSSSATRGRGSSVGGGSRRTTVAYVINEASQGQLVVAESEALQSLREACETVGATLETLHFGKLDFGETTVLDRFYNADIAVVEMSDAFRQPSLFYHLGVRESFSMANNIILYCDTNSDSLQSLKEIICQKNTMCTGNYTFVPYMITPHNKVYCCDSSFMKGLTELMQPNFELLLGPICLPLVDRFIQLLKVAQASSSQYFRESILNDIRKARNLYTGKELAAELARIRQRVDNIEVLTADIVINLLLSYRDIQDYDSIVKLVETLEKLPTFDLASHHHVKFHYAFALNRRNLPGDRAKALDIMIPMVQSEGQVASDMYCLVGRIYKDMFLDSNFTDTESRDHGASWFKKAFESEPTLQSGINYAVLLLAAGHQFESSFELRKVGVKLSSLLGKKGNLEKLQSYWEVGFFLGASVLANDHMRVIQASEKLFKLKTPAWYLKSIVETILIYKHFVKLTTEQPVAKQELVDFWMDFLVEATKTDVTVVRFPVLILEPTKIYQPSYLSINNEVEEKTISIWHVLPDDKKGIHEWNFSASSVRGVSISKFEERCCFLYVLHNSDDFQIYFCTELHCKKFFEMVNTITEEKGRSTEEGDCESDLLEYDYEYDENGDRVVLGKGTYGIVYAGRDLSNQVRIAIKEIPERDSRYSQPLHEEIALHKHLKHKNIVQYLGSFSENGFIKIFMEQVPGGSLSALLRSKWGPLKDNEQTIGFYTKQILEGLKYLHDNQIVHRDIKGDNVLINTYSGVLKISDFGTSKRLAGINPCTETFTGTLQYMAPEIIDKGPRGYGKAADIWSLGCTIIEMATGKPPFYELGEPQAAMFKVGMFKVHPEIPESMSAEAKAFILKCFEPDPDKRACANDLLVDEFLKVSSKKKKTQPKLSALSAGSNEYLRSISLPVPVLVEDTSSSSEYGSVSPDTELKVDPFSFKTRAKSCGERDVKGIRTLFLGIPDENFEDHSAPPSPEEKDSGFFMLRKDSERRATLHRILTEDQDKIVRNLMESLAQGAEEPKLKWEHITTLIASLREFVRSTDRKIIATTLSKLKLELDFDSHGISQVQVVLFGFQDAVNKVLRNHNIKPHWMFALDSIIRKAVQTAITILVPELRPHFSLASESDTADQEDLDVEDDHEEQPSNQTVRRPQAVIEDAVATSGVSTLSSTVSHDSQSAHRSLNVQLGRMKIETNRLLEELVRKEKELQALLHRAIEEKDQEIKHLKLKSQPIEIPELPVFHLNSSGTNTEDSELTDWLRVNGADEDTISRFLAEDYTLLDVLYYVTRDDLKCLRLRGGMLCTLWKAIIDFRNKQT

[19] = biological target: T5, AMP-activated protein kinase, AMPK (Homo sapiens) (UniProt P54646+O43741+P54619+Q9UGJ0+Q9Y478+Q13131+Q9UGI9); conditions: at 1 µM
[20] = biological target: T5, AMP-activated protein kinase, AMPK (Homo sapiens); conditions: at 10 µM

Chain of Activated CDC42 kinase 1 (Homo sapiens) (Q07912 whole entry, looked up): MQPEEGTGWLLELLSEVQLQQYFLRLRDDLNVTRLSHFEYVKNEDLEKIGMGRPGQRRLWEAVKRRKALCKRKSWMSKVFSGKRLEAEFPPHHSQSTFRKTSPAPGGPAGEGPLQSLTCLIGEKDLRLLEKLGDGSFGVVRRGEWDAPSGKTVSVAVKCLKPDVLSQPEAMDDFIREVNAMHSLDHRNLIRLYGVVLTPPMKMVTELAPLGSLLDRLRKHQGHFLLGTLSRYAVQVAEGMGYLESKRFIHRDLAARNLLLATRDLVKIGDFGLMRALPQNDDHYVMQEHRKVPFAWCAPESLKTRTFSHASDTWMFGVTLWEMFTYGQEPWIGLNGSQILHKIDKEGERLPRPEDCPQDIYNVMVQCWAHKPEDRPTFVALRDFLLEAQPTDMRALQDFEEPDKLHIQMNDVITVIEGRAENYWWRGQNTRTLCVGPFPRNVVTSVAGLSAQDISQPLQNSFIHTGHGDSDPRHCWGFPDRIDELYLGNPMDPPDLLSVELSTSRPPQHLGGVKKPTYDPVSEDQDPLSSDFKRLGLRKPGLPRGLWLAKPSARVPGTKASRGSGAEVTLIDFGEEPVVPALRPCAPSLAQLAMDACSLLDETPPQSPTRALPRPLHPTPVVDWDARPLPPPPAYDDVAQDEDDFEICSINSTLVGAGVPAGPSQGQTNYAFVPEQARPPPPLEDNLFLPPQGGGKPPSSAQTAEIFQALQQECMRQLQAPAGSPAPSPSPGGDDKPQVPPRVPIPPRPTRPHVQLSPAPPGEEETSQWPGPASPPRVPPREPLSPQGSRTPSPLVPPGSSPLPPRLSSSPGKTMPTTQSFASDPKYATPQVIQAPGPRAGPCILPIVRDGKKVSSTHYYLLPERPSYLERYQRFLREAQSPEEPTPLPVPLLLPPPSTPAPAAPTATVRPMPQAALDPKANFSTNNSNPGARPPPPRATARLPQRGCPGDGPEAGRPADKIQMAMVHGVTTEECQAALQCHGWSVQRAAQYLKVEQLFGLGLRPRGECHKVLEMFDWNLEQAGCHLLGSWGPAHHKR
Chain of Serine/threonine-protein kinase PAK 5 (Homo sapiens) (Q9P286 whole entry, looked up): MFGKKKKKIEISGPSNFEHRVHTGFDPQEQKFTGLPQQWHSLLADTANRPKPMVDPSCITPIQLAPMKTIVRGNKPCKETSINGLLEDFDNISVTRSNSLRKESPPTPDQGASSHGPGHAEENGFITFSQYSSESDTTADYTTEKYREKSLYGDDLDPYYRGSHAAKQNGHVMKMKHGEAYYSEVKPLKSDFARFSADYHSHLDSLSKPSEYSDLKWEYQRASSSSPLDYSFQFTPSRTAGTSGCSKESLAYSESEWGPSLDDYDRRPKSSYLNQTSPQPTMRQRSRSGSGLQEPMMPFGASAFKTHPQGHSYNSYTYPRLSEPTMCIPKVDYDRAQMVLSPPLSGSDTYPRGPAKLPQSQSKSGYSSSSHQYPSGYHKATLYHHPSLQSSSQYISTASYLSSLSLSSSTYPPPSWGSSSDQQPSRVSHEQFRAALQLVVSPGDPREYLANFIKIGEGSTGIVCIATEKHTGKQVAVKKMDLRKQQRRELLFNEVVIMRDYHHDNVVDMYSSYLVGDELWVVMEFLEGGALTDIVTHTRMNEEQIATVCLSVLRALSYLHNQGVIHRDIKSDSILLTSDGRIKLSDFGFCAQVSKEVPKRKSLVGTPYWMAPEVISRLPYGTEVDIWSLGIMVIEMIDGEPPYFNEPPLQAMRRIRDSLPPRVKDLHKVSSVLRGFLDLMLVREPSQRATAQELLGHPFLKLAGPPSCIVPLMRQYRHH
T2 sequence (P54619 whole entry): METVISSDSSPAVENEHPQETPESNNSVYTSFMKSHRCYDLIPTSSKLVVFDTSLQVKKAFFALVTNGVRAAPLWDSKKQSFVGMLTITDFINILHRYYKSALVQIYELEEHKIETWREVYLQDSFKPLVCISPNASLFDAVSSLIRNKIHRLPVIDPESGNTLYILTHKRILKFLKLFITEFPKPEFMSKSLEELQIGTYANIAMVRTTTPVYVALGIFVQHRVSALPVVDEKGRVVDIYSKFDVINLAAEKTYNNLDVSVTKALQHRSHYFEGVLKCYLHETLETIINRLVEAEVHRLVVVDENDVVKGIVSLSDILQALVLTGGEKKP
T2 sequence (Q13131 whole entry partner): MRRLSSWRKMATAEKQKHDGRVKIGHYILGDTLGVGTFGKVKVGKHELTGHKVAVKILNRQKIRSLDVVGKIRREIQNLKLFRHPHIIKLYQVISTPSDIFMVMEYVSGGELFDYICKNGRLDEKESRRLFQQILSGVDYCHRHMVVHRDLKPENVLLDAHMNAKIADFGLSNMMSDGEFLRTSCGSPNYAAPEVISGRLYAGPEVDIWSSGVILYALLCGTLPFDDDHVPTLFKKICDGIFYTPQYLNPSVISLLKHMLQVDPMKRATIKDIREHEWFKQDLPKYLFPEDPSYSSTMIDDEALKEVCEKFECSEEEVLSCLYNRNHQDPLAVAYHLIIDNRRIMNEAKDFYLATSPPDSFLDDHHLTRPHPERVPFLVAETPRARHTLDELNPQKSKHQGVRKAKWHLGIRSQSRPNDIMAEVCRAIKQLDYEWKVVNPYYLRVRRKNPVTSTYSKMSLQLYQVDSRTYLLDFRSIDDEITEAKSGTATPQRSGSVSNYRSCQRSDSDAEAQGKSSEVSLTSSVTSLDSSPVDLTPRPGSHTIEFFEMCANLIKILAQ
T2 sequence (Q9Y478 2-270 partner limits assumed): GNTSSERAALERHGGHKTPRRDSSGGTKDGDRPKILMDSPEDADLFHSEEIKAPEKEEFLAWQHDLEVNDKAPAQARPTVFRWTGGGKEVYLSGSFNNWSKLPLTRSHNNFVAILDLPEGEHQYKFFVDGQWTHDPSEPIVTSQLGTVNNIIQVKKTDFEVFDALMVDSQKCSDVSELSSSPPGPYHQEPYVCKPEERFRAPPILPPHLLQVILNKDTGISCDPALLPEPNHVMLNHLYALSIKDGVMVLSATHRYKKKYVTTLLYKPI
Chain of Serine/threonine-protein kinase PAK 6 (Homo sapiens) (Q9NQU5 whole entry, looked up, the tested form may be a part): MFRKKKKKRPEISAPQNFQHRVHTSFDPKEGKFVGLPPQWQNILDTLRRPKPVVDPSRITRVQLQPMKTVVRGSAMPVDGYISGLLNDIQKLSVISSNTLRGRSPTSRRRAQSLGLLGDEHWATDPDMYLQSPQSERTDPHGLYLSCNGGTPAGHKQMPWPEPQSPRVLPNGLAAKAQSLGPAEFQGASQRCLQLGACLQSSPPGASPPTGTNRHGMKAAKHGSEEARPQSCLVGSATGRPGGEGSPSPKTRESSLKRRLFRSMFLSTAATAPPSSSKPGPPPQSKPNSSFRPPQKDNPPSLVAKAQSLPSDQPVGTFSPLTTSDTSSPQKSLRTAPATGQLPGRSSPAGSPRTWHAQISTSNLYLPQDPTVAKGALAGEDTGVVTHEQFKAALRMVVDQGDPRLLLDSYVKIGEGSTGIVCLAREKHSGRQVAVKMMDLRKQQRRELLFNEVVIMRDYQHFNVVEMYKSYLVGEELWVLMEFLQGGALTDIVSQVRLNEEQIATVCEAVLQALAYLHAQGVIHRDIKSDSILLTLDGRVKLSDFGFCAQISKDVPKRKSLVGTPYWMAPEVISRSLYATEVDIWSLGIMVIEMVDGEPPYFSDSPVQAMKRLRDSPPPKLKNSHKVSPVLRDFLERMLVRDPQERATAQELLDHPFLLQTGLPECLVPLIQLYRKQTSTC
Chain of PAS domain-containing serine/threonine-protein kinase (Homo sapiens) (Q96RG2 whole entry, the tested form may be a part): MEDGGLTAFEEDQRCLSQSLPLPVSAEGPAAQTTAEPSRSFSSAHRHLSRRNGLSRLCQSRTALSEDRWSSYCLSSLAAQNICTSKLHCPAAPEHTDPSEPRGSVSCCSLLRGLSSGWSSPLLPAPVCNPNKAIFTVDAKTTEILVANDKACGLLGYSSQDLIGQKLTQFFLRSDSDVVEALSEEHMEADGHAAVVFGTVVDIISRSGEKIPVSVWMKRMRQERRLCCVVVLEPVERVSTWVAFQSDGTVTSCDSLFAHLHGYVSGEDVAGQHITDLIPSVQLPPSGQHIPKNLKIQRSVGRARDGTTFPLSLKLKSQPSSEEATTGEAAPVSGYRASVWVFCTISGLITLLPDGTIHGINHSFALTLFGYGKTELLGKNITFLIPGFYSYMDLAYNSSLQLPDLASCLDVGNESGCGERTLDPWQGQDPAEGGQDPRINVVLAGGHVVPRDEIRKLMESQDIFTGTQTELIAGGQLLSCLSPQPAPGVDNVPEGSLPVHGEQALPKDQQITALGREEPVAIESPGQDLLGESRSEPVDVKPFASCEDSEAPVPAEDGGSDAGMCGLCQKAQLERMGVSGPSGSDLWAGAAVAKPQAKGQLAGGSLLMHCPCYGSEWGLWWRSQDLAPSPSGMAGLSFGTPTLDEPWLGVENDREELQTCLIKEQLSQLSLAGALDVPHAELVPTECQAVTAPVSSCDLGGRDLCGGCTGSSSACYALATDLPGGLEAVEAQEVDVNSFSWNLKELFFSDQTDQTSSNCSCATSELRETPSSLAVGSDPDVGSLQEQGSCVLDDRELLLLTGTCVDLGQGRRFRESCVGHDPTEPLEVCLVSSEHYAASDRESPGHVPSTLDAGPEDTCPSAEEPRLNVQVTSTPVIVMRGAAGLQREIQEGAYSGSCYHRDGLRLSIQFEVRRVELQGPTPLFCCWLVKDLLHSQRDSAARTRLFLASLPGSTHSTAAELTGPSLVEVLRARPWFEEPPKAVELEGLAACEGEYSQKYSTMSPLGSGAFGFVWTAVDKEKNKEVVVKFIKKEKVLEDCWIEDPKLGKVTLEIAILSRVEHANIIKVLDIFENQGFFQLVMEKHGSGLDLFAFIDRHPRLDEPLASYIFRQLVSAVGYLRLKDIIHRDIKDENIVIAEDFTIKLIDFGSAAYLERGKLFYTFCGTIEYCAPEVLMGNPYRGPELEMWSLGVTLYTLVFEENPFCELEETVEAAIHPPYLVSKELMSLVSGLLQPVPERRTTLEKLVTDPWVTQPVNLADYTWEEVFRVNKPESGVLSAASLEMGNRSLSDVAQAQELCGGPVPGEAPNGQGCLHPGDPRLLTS

Compound	residual activity [1] [%]	residual activity [2] [%]	residual activity [3] [%]	residual activity [4] [%]	residual activity [5] [%]	residual activity [6] [%]	residual activity [7] [%]	residual activity [8] [%]	residual activity [9] [%]	residual activity [10] [%]	residual activity [11] [%]	residual activity [12] [%]	residual activity [13] [%]	residual activity [14] [%]	residual activity [15] [%]	residual activity [16] [%]	residual activity [17] [%]	residual activity [18] [%]	residual activity [19] [%]	residual activity [20] [%]
CC(=O)c1ccc(N2CCOCC2)cc1O	100	90	97	91	95	107	88	94	73	80	93	129	106	102	90	97	92	92		
CN(C)CCCn1cc(C2=C(c3c[nH]c4ccccc34)C(=O)NC2=O)c2ccccc21	102	75	88	77		78	18	112	45			119	76	44	10	35	11		26	4
COc1cc2ncnc(N3CCN(C(=O)Nc4ccc(Oc5ccccc5)cc4)CC3)c2cc1OC	94	84	91	122	112			68	54	73	49	104	97	79	97	107	82	79	99	101
c1ccc2c(-c3ccncc3)c[nH]c2c1	93	80	97	103	106	103	20	80	49	76	105		110	93	82	97	84	93		85
c1ccc(-c2n[nH]c3c2oc2ccccc23)cc1	95	83	83	86			77	65	51	84	32	134	99	89	49	89	65	95	91	47
Cn1cnc2cc3c(Nc4cccc(Br)c4)ncnc3cc21	100	89	98	90	90	106	77	66	16	85	59	123	82	90	69	99	80	113	102	65
O=C1NC(=O)/C(=C\c2ccc3nccnc3c2)S1	95	86	86	99	92	94	11	84	66	49	46	115	93	94	45	90	81	78	108	56
O=C(Nc1cccc(Nc2nccc(Nc3cccc(C(F)(F)F)c3)n2)c1)C1CC1	80	34	97	107	90	52	47	25	5	69	48	106	69	96	81	26	41	89	88	83
COc1ccc(C(=O)Nc2sc3c(c2C(N)=O)CCCC3)cc1OC	92	86	104	116	95	93	90	77	54	56	72		83	90	78	87	75	114	93	75
COc1cc2ncc(-c3ccccc3)nc2cc1OC		93			92	74	93	96	56					86	82		77	83		75
c1ccc(-c2n[nH]cc2-c2ccnc3ccccc23)nc1	98	90	92	104			82	77	50	85	105	-3	-4	86	76	99	90	98	101	81
COc1ccc(OC)c2c(=S)c3ccccc3[nH]c12	95	90	115	101	95	80	102	83	57	79	76	90	117	90	81	103	84	96		87
N#CC(C#N)=C(N)/C(C#N)=C/c1ccc(O)cc1	98	91			100	87	65	84	70	88				92	79		96	81	100	
O=C1Nc2ccccc2/C1=C1/Nc2ccccc2/C1=N\OCCC(O)CO (configuration not stated)	44	12	61	30	81	27	116	14	1	24	2			4	4	2	5	68	3	4
Cc1cccc(-c2[nH]c(C(C)(C)C)nc2-c2ccc3c(c2)OCO3)n1	97	88	87	102				90	67	82	102	1	-6	102	83	102	88	83	106	78
O=C1Nc2cc(Br)ccc2/C1=C1/Nc2ccccc2/C1=N\O	30	25	39	55	51	21	115	14	2	35	10	109	96	2	10	11	18	91	1	10
Oc1c2ccccc2c2c3c(cccc13)N=N2	88	45	99	64	91	49	81	50	12	61	29	86	84	64	24	28	17	36	69	28
Cc1cncc2cccc(S(=O)(=O)N3CCCN(C(=O)CN)C[C@H]3C)c12	90	85	86	95	88	86	64	69	21	76		137	86	98	66	95	71	98	97	45
C[C@@H](N)[C@H]1CC[C@H](C(=O)Nc2ccncc2)CC1	92	77	104	106	117	109	85	97	95	116	126	82	63	98	93	101	91	101	104	83
O=c1cc(-c2cccc3c2Sc2ccccc2S3)oc(N2CCOCC2)c1	106	96	108	91	89	72	80	89	84	97	84	88	97	108	90	102	83	102	102	95
